Potency and affinity values are given separately. Values without a mark were called inactive.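 The calls were made as follows: active = fitted half-maximal concentration for loss of cell signal no higher than twice the top valid tested concentration; inconclusive = flat curve at 30 to 70% inhibition, or poor fit; inactive = flat within 30%, signal rise, or potency above limit.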

The experiment in a line: MDA-MB-231 cell growth inhibition, dose response, cytotoxicity control for RAD54 inhibitor project, CellTiter-Glo luminescence, cherry-pick (AID 651692).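 Also: 0% = median of sample compound wells and -100% = staurosporine control wells; more negative values mean stronger loss of viable cell signal.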 To be noted: MDA-MB-231 viability, 24 h; series mostly up to 26 µM; activity change, negative = growth inhibition: at the top concentration.
As to `CCNC(=O)c1cc2c(=O)n3cccc(C)c3nc2n(CCc2ccccc2)c1=N`, the “activity change, negative = growth inhibition” value was -8.42%. Then `C(=C/c1nccc2c1[nH]c1ccccc12)/c1ccc2c(c1)OCO2`, with -17.9%. For `CN(C)CCCNc1nc(-c2ccccc2)nc2ccccc12` the value was 4.91%; for `CCN(CC)CCCNc1nc(-c2ccccc2)nc2ccccc12`, -2.13%.

The record behind these values is PubChem BioAssay AID651692 (Broad Institute, 2012).
